Reference: PubChem BioAssay
The source made the active and inactive calls.

Assays:
[1] = system: Plasmodium falciparum Sir2 (PF13_0152, Sir2A); assay: pfSir2 binders on small-molecule microarrays, primary screen, biochemical, small-molecule microarray, 635 nm fluorescence (AID 1098); conditions: small-molecule microarray binding, fluorescence 635 nm; higher = more signal;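 note: score merges spot fluorescence intensity with its signal-to-noise ratio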
[2] = small-molecule microarray binders of probe aDKK1, primary screen, biochemical, biotinylated probe, 635/667 nm fluorescence (AID 1099); conditions: higher = more signal;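 note: score merges 667nm spot fluorescence with signal to noise across triplicate slides; reference of the scale not given here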
[3] = small-molecule microarray binders of probe aCHRDL2, primary screen, biochemical, biotinylated probe, 635/667 nm fluorescence (AID 1100); conditions: higher = more signal
[4] = splicing luciferase reporter signal modulators, primary screen, spliceosome inhibition project, cell-based, HEK293, splice +/- reporter (AID 1101); conditions: luminescence, 24 h, higher = more signal, called active from +8 up or from −8 down;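 note: HEK293 cells carrying a splicing-competent luciferase reporter gene; test concentration not given here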
[5] = target: Fibroblast growth factor 10 (Homo sapiens) (UniProt O15520); assay: FGF10 binders on small-molecule microarrays, primary screen, biochemical, small-molecule microarray, 635 nm fluorescence (AID 1102); conditions: FGF10 binding, fluorescence 635 nm, higher = more signal
Chain of Fibroblast growth factor 10 (Homo sapiens) (O15520 whole entry, looked up): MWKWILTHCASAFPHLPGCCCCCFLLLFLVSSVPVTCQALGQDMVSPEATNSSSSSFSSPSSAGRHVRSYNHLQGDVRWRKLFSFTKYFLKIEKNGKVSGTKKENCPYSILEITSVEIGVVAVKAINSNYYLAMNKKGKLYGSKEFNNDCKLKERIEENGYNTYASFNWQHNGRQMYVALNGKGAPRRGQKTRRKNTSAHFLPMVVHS

[6] = system: glycogen synthase kinase-3 (GSK3A per assay name; protocol says GSK3B); assay: GSK3 binders on small-molecule microarrays, primary screen, biochemical, small-molecule microarray, 635 nm fluorescence, GSK3A (AID 1103); conditions: small-molecule microarray binding, fluorescence 635 nm; higher = more signal; note: the record names both GSK3A and GSK3B
[7] = target: Epidermal growth factor receptor (Homo sapiens) (UniProt P00533); assay: EGFR binders on small-molecule microarrays, primary screen, biochemical, small-molecule microarray, 635 nm fluorescence (AID 1104); conditions: EGFR binding, higher = more signal;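 note: score merges 667 nm emission intensity with spot signal to noise over triplicate slides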
Chain of Epidermal growth factor receptor (Homo sapiens) (P00533 whole entry, looked up): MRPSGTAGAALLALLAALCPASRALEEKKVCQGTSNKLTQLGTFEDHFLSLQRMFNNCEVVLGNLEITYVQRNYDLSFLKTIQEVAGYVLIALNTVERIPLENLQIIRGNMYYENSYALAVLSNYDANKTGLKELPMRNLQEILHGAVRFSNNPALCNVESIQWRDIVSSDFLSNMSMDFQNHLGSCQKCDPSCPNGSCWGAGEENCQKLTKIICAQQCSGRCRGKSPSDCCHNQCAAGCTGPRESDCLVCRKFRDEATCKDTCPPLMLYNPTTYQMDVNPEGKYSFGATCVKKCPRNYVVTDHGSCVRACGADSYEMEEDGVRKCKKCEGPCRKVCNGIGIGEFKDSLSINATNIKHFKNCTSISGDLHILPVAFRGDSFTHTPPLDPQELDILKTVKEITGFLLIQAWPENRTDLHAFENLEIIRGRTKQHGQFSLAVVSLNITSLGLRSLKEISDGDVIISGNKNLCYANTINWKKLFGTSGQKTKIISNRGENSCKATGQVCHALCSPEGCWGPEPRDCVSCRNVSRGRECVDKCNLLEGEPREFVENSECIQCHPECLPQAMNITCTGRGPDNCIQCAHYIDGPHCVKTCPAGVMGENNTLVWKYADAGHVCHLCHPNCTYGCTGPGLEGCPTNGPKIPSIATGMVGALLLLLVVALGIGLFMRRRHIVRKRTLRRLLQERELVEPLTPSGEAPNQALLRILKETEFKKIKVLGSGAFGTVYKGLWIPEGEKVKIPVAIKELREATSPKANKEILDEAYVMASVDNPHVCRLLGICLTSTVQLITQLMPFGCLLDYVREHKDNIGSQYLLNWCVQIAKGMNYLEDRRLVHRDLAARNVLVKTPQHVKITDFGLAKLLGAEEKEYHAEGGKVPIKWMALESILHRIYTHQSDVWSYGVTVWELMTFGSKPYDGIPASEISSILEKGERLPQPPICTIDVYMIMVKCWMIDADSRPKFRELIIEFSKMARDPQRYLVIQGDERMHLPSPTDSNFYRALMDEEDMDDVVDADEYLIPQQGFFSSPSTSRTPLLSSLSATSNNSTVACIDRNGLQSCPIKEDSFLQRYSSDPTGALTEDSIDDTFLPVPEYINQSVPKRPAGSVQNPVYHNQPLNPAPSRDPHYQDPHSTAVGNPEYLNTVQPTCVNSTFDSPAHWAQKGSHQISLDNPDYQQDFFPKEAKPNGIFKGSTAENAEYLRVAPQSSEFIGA

[8] = target: Follistatin-related protein 3 (Homo sapiens) (UniProt O95633); assay: FSTL3 binders on small-molecule microarrays, primary screen, biochemical, small-molecule microarray, 635 nm fluorescence (AID 1105); conditions: FSTL3 binding, higher = more signal;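 note: score merges emission near 667 nm and signal to noise per printed spot across three slides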
Chain of Follistatin-related protein 3 (Homo sapiens) (O95633 whole entry, looked up): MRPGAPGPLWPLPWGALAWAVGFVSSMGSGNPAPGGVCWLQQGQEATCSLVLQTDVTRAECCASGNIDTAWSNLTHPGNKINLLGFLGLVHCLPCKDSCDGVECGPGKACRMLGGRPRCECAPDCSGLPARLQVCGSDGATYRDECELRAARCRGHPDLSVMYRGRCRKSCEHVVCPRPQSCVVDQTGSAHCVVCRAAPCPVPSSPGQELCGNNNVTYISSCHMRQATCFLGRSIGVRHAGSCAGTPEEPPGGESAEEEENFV

[9] = target: Dickkopf-related protein 1 (Homo sapiens) (UniProt O94907); assay: DKK1 binders on small-molecule microarrays, primary screen, biochemical, small-molecule microarray, 635 nm fluorescence scan (AID 1106); conditions: DKK1 binding, higher = more signal;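 note: score merges emission near 667 nm with signal to noise over three replicate slides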
Chain of Dickkopf-related protein 1 (Homo sapiens) (O94907 whole entry, looked up): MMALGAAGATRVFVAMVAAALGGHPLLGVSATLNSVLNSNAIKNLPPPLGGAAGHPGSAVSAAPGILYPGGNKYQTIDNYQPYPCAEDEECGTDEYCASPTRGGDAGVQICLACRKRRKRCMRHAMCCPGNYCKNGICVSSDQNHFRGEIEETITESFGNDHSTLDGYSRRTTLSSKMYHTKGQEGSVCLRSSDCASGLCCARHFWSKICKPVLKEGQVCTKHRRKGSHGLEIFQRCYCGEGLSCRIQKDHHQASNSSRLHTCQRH

[10] = system: Inhibin beta A chain (activin A); assay: INHBA (activin A) binders on microarrays, primary screen, biochemical, small-molecule microarray, 635 nm fluorescence scan (AID 1107); conditions: small-molecule microarray binding, higher = more signal;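 note: mouse activin A protein probed at 4.33 µg/mL on printed slides; score merges bound-protein fluorescence near 667 nm with spot signal-to-noise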

SMILES	composite z-score [1]	composite z-score [2]	composite z-score [3]	z-score [4]	composite z-score [5]	composite z-score [6]	composite z-score [7]	composite z-score [8]	composite z-score [9]	composite z-score [10]
CN1C(=O)C2C=CC(C(O)c3cccs3)N(Nc3ccccc3)C2C1=O (stereo not given)	0.748	0.168	0.272	1.46 (inactive)	0.765	0.0802	0.007	0.174	-0.0478	0.693
COCCn1c(C(=O)N2CCCC2)cc2c1C[C@H]1CN(C(=O)c3ccccc3)[C@@](Cc3ccc(F)cc3)(C(=O)OC)[C@@H]21	1.17	0.418	0.43	-0.604 (inactive)	-0.149	1.31	0.291	0.664	0.131	0.593
C=C(COC)/C(=C/C[C@@H](OC(C)=O)c1ccc(OCCO)cc1)c1cc(C(=O)OC)ccc1OC	1.22	0.455	-0.103	0.585 (inactive)	1.54	0.794	0.265	1.27	0.43	0.884
C=CCOC(=O)[C@H]1[C@@H]2C(=O)O[C@@H](c3ccccc3)[C@@H](c3ccccc3)N2[C@@H](c2ccc(OCCOC(=O)[C@@H]3C[C@@H]4C(=O)N5CCC[C@H]5C(=O)N4[C@@H]3c3cccc(OCCO)c3)cc2)[C@]12C(=O)Nc1ccccc12	1.19	-0.0198	0.0715	-0.978 (inactive)	1.12	1.31	0.5	0.895	0.651	0.563
C=CCNC(=O)[C@H]1[C@@H]2C(=O)O[C@@H](c3ccccc3)[C@@H](c3ccccc3)N2[C@@H](c2ccc(O)cc2)[C@]12C(=O)N(C(=O)OCCOC)c1ccc(C#CCNC(N)=O)cc12	0.867	0.297	0.537	0.481 (inactive)	0.855	1.11	0.157	0.999	0.936	0.969
COc1ccc(C(=O)Nc2ccc(CN3C(=O)[C@@]4(O[C@@H](CC(=O)N5CCC[C@H]5CO)[C@H]([Si](C)(C)c5ccc(OC)cc5)[C@H]4C)c4ccccc43)cc2)cc1	1.4	-0.143	-0.0233	-0.681 (inactive)	1.38	1.29	1.02	1.44	1.14	0.715
O=C1NCC(=O)N2[C@@H]1C[C@@H](C(=O)O)[C@H]2c1cccc(OCCO)c1	2.28	3.06	1.73	0.45 (inactive)	1.38	1.38	1.96	1.66	2.56	1.74
Cc1ccc(C(C)CC(O)C2C=CC3C(=O)N(C)C(=O)C3N2NC(=O)OC(C)(C)C)o1 (stereo not given)	1.07	0.202	0.0719	1.92 (inactive)	0.803	1.29	0.96	1.3	0.837	-0.0924
COc1ccc([Si](C)(C)[C@@H]2[C@@H](CCO)O[C@]3(C(=O)N(Cc4ccc(N5C(=O)COc6ccccc65)cc4)c4ccccc43)[C@H]2C)cc1	1.31	0.146	0.147	-1.68 (inactive)	0.808	0.522	0.334	0.469	0.129	0.678
COCC(=C=CC[C@@H](O)c1ccccc1OCCO)C[C@@H](O)c1cc(Cl)cc(Cl)c1O	0.781	-0.174	-0.607	-0.458 (inactive)	1.23	1.28	0.334	1.23	0.317	0.495
COCCOC(=O)N1C(=O)[C@@]2(c3ccccc31)[C@H](c1ccccc1OCCO)N1[C@H](c3ccccc3)[C@H](c3ccccc3)OC(=O)[C@H]1[C@@H]2C(=O)Nc1nc2ccccc2s1	1.4	0.262	0.245	-0.968 (inactive)	1.1	1.32	0.661	1.34	0.476	0.0911
CC(CO)N1C(=O)[C@@H]2C3C(=O)OCCC/C=C\[C@H]3OC23C=CCN(c2ccc4ccccc4c2)C(=O)[C@@H]13 (stereo not given in full)	0.0726	-0.146	0.128	-0.317 (inactive)	-1.01	-0.974	-1.04	-0.718	-1.17	-0.107
COc1ccc([Si](C)(C)[C@H]2[C@H](CCn3cc([C@H](O)c4ccccc4)nn3)O[C@@]3(C(=O)N(Cc4cccc(N5CCOC5=O)c4)c4ccccc43)[C@@H]2C)cc1	0.463	0.0739	-0.313	0.36 (inactive)	0.339	0.709	0.334	0.769	0.913	0.464
COc1ccc(C#Cc2ccc3c(c2)[C@]2(C(=O)N3)[C@H](c3ccccc3OCCO)N3[C@H](c4ccccc4)[C@H](c4ccccc4)OC(=O)[C@H]3[C@@H]2C(=O)O)cc1	1.26	0.734	0.142	-2.14 (inactive)	1.4	1.21	0.319	0.98	0.126	0.54
